Source: PubChem (Broad Institute)
This excerpt belongs to a sample that is enriched for hits.
Rtt109 HAT inh = inhibitors of Candida albicans Rtt109/Vps75 histone acetyltransferase; purified Rtt109/Vps75, ThioGlo CoA-SH fluorescence, 4 h; inhibition, % at 34.9 µM; actives 0.16% (n = 330,000); AID 540336;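 active = inhibition of at least 50% in every replicate; inconclusive = best replicate reaches 50% inhibition but some replicates fall short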
Target sequence (Q5AAJ8 whole entry, looked up): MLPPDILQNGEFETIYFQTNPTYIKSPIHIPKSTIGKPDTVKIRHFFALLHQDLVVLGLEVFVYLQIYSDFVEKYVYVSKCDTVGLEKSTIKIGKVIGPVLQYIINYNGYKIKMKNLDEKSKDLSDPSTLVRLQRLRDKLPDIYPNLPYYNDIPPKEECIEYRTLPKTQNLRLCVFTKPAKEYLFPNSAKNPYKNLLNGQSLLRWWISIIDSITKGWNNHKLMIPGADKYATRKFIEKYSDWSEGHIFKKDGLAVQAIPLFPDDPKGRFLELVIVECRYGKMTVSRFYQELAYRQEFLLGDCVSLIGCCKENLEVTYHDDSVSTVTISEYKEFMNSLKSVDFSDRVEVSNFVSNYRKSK
DENV2 CPE rescue = protects cells from dengue virus 2 cytopathic effect | AID 651640 | CPE inhibition, % at 9.99 µM | DENV2-infected cells, cytopathic effect rescue, plate reader | actives 1.7% (n = 350,000); in the data active = CPE inhibition above about 20%, passing the limit was not always enough; inconclusive = no clear call, values can overlap the other calls; tested in BHK-21 cells;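 also: 0% = median of neutral control wells and 100% = median of positive control wells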
PglD inh = inhibitors of Campylobacter jejuni PglD acetyltransferase; purified PglD enzyme, DTNB colorimetric CoA detection; inhibition, % at 12.5 µM; actives 0.098% (n = 360,000); AID 602405; in the data active = inhibition above about 16%, passing the limit was not always enough; inconclusive = no clear call, values can overlap the other calls
Glyco luc inh = N-linked glycosylation inhibition | AID 588692 | D54 ERlucT glycosylation luciferase reporter, 24 h; percent of 100 nM tunicamycin response | reporter increase, % at 12.5 µM | actives 0.23% (n = 360,000);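 active = mean luciferase reporter signal, scaled so untreated is 0 and the glycosylation-blocking control 100, at or above a set limit in every replicate; inconclusive = mean reaches the limit but not every replicate does; inactive = mean below the limit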;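 also: luciferase carries N-glycosylation sites so blocking glycosylation raises the light; 0% = median of neutral control wells and 100% = median of 100 nM tunicamycin wells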
* = called active by the depositor; ? = inconclusive; nt = no result given; ! = not active in a repeat.

SMILES	Rtt109 HAT inh	DENV2 CPE rescue	PglD inh	Glyco luc inh
COCC(=O)N1CC[C@@H]2[C@H]1c1cc(-c3ccccc3)ccc1N(C)[C@H]2CO	nt	-6	-1	nt
O=c1[nH]c(=O)n(C2OC(CO)C(O)C(O)C2O)cc1F (stereo not drawn)	nt	68*	nt	nt
COc1ccc2c(c1)C(=O)N1[C@H]3c4cc(C)ccc4OC[C@@H]3[C@H](c3ccccc3)[C@]1(C)C(=O)N2	6	-5	-2	24
Cc1cccc(-c2ccc(C3[C@H]4CNC[C@@H]3N4C(=O)Nc3ccc(F)cc3)cc2)c1 (stereo partly drawn)	nt	28*!	nt	nt
COc1ccc(-c2ccccc2[C@H]2[C@@H](C#N)N(C(=O)C3CC3)[C@@H]2CO)cc1	nt	0	nt	nt
COc1ccc2c3c(n(C)c2c1)[C@H](CO)N(S(=O)(=O)c1cn(C)cn1)CC31CCN(C)CC1	nt	32*	nt	nt
CC(C)C1Cc2ccccc2-c2[nH]c(=S)[nH]c(=O)c21 (stereo not drawn)	nt	72*	5	1
O=C(COc1ccccc1[N+](=O)[O-])N/N=C/c1ccc(OC(=O)c2ccco2)cc1	4	10	2	-1
C[C@@H]1CN([C@@H](C)CO)C(=O)c2cc(C#CCN(C)C)cnc2O[C@H]1CN(C)S(=O)(=O)c1ccccc1	nt	0	-1	nt
Cc1ccc(S(=O)(=O)N(C)C[C@H]2OCCCC[C@@H](C)Oc3ccc(NS(=O)(=O)c4c(C)noc4C)cc3C(=O)N([C@@H](C)CO)C[C@H]2C)cc1	nt	13	-2	nt
O=C(C[C@@H]1C[C@@H]2c3cc(NC(=O)C4CCC4)ccc3O[C@@H]2[C@@H](CO)O1)NCCc1ccccc1	nt	?	2	nt
O=C1OC(=O)c2c(Br)c(Br)c(Br)c(Br)c21	-2	39*	1	4
Cc1noc(C)c1NC(=O)Nc1ccc2c(c1)C(=O)N([C@@H](C)CO)C[C@H](C)[C@@H](CN(C)C(=O)NC1CCCCC1)OCCCC[C@H](C)O2	nt	21*	-2	nt
CO[C@H]1CN(C)C(=O)c2ccc(NC(C)=O)cc2OC[C@@H](C)N(C(=O)Cc2cccnc2)C[C@@H]1C	nt	-8	-3	nt
COc1ccccc1CNC(=O)[C@@H](NC(=O)C1CCN(C(=O)[C@@H]2CCCN2C(=O)OC(C)(C)C)CC1)C(C)C	-6	61*	-4	-2
OCCN=c1cc(-c2ccccc2)oc2ccc(Cl)cc12	-9	nt	-7	50*
C[C@H](CO)N1C[C@H](C)[C@H](CN(C)C(=O)Nc2ccc(F)cc2)Oc2c(NC(=O)c3nc4ccccc4s3)cccc2C1=O	nt	31*	2	nt
COc1cc(OC)cc(-c2c(-c3cccs3)c3cc(-c4ccc(N(C)C)nc4)ccc3n2C)c1	-4	34*	-7	-1
COCC(=O)N(C)C[C@@H]1Oc2ncc(C#CC3(O)CCCC3)cc2C(=O)N([C@@H](C)CO)C[C@H]1C	nt	41*	4	nt
CCOC(=O)C1=CN(Cc2cccc(Br)c2)S(=O)(=O)N(C)C1C (stereo not drawn)	-2	37*	-1	-3
C[C@@H]1CN([C@H](C)CO)C(=O)c2cc(-c3cccnc3)cnc2O[C@H]1CN(C)C(=O)c1cccc(F)c1	nt	-7	1	nt
O=C1Nc2cc(C(=O)NCCCN3CCCC3)ccc2S/C1=C/c1ccccc1F	14	-3	0	-7
C[C@H](CO)N1C[C@H](C)[C@H](CN(C)S(=O)(=O)c2ccc(F)cc2)Oc2ccc(N(C)C)cc2CC1=O	nt	-4	7	nt
C[C@H]1CN([C@@H](C)CO)C(=O)Cc2cc(NC(=O)C3CCCCC3)ccc2O[C@@H]1CN(C)S(=O)(=O)c1cn(C)cn1	nt	5	-2	nt
CCCC#Cc1ccc([C@H]2[C@@H](CO)N3CCCCN(Cc4cccnc4)C[C@@H]23)cc1	nt	33*	-2	nt
SMILES	Rtt109 HAT inh	DENV2 CPE rescue	PglD inh	Glyco luc inh
O=C(c1ccc(F)cc1)N1CCCCN2[C@@H](CO)[C@@H](c3ccc(C#CC4(O)CCCC4)cc3)[C@@H]2C1	nt	36*	-4	nt
OC[C@H]1Nc2ccc(-c3cccc(F)c3)cc2[C@@H]2[C@H]1CCN2Cc1ccc(F)cc1	nt	48*	2	nt
O=C(C[C@H]1C=C[C@H](NC(=O)C2CCOCC2)[C@@H](CO)O1)NCc1ccccc1Cl	nt	-1	nt	nt
COc1ccc2c3c([nH]c2c1)[C@H](CO)N(C(C)=O)CC31CCN(C(=O)Nc2ccc(F)cc2F)CC1	nt	-6	nt	nt
C[C@H]1CCCCO[C@@H](CN(C)C(=O)Nc2ccc(C(F)(F)F)cc2)[C@@H](C)CN([C@@H](C)CO)C(=O)c2cc(NC(=O)Nc3ccccc3)ccc2O1	nt	15	1	nt
COc1ccc(C2=Nn3c(nnc3-c3ccccc3F)SC2)cc1OC1CCCC1	5	3	-2	-5
C[C@H](CO)N1C[C@H](C)[C@@H](CN(C)Cc2ccccc2)OCCCC[C@H](C)Oc2ccc(NC(=O)C3CCCCC3)cc2C1=O	nt	-2	-2	nt
COC(=O)[C@@]1(Cc2ccc(F)cc2)[C@H]2c3cc(C(=O)N(C)C)n(CCF)c3C[C@H]2CN1C(=O)c1ccccc1	nt	3	nt	nt
COC(=O)[C@@]1(Cc2ccccc2CN=[N+]=[N-])COC(c2ccc(OCCCO)cc2)=N1	nt	27*	0	nt
O=C(C1=C[C@H](c2ccc3c(c2)OCO3)C[C@H](OCc2ccc(CO)cc2)O1)N1CCN(Cc2ccc3c(c2)OCO3)CC1	-6	59*!	-6	-2
C[C@@H]1CN([C@@H](C)CO)C(=O)c2cc(NC(=O)Cc3cn(C)c4ccccc34)ccc2O[C@H]1CN(C)C(=O)Nc1ccccc1	nt	35*	2	nt
N#Cc1c(Nc2ccccc2)sc(C(=O)c2ccc(F)cc2)c1N	4	nt	nt	2
O=C(c1cccnc1)C1Cc2ccccc2C1=O (stereo not drawn)	2	49*	-1	2
C[C@@H]1CCCCO[C@H](CN(C)C(=O)c2ccccc2)[C@H](C)CN([C@@H](C)CO)C(=O)c2cc(NS(=O)(=O)c3cccs3)ccc2O1	nt	10	-5	nt
COc1ccc(CNC(=O)COC(=O)CN2C(=O)NC3(CCCC3)C2=O)cc1	-4	29*	3	2
CCN(CC)C(=O)C1=C(C)N(Cc2ccc(C(C)(C)C)cc2)C(=O)C(CC(=O)NC2CCCCC2)C1 (stereo not drawn)	nt	3	1	2
C[C@@H]1CCCCO[C@@H](CN(C)C(=O)c2ccccc2)[C@H](C)CN([C@@H](C)CO)C(=O)c2cc(NC(=O)C3CCCCC3)ccc2O1	nt	71*	0	nt
Cc1ccc2c(c1)NC(=O)[C@@]1(C)[C@@H](c3ccccc3)[C@H]3COc4ccccc4[C@@H]3N1C2=O	3	0	-3	36*
CN(C[C@H]1N[C@H](CO)[C@H]1c1ccc(-c2cccc(F)c2)cc1)S(C)(=O)=O	nt	-5	-1	nt
Cc1noc(C)c1S(=O)(=O)Nc1ccc2c(c1)C(=O)N([C@@H](C)CO)C[C@@H](C)[C@H](CN(C)S(=O)(=O)c1cn(C)cn1)OCCCC[C@@H](C)O2	nt	37*	1	nt
CCC(=O)N1[C@@H](CO)[C@@H](c2ccccc2)[C@@H]1CN(C)C(=O)c1ccccc1F	nt	-10	1	nt
CNS(=O)(=O)c1cccc(C(=O)OCC(=O)Nc2ccc(Cl)cn2)c1	2	2	4	2
CN(C)C(=O)c1cc(C(=O)c2ccc(Cl)cc2Cl)c[nH]1	20	-6	1	-2
CC(=O)N1CC[C@@H]2[C@@H](CO)Nc3ccc(-c4cccc(F)c4)cc3[C@@H]21	nt	29*	1	nt
Cc1ccc(CCNC(=O)C2CCCN2S(=O)(=O)c2ccc3c(c2)CCC(=O)N3)cc1 (stereo not drawn)	-10	nt	4	-3
